Source: PubChem BioAssay AID1347073 (National Center for Advancing Translational Sciences (NCATS), 2019)
The campaign covered roughly 45,000 compounds. About 200 (0.44%) were called active. Another 7% or so got no clear call; they are omitted. Calls follow the shape of the dose curve; as a rule, active = well fitted activation curve with a large enough effect; inconclusive = small, poorly fitted or top-dose-only effect; inactive = no such curve, though single readings can be large or run the other way. The list comes from a sample in which actives are over-represented; it also holds similar structures and randomly drawn compounds.

Experiment: qHTS of TDP-43 Inhibitors: NCGC Sytravon Library Screen; also: nearly all actives have a fitted effect of over 55% in size; as to growth rescue (activation): 0% is about no effect
Conditions: yeast TDP-43 toxicity rescue, BacTiter-Glo growth, 24 h; series mostly up to 46.1 µM; growth rescue (activation): at the top concentration
Description: The goal of this project is to identify new chemical probes capable of reversing the toxicity associated with TDP-43 which is associated with frontotemporal lobar degeneration and amyotrophic lateral sclerosis. These compounds will provide a complementary approach to deciphering the tangled mechanisms of toxicity and protection that we have uncovered through genome-wide genetic screens and are beginning to uncover in a large-scale proteomics analysis with mass spectroscopy. To this end, a miniaturized assay was developed to be screened against the Molecular Libraries Small Molecule Repository (MLSMR) to discover TDP-43 inhibitors. Please note that in the set-up this yeast-based assay compounds that inhibit as TDP-43, have a read-out as activators. NIH Chemical Genomics Center [NCGC] NIH Molecular Libraries Probe Centers Network [MLPCN] Assay Submitter (PI): Susan Lindquist, Whitehead Institute/MIT MLPCN Grant: R21 NS060957
Dispense 2.5 microL yeast galactose medium per 1536-well plate, pin compound, dispense 2.5 microL TDP-43 expressing yeast in galactose medium at OD600=0.02 (pregrown in raffinose medium to mid-log phase) per well, incubate for 24 hr at 30 deg C, and cell growth will be measured using 5 microL of Bactiter/Glo reagent to entire plate and read using Luminescence Protocol in ViewLux.
Potency is read from the fitted curve at half-maximal effect.

SMILES | growth rescue (activation) | Potency
CCOc1cc(NC(=O)CCl)c(OCC)cc1NC(C)=O | -3.67% (inactive) | –
CC1(C(=O)NS(=O)(=O)c2ccc(Cl)cc2)CCN1C(=O)CC1CCCC1 (centres undefined) | 5.06% (inactive) | –
O=C(O)c1cccc(S(=O)(=O)Nc2ccc(O)cc2Sc2nc3ccccc3s2)c1 | 8.39% (inactive) | –
COCCNC(=O)CN(Cc1ccco1)C(=O)CCC(=O)Nc1nccs1 | 2.54% (inactive) | –
O=C(Nc1ccc(Cl)cc1)c1csc([C@H]2C[C@H](O)[C@@H](CO)O2)n1 | -7.86% (inactive) | –
COc1ccc(-c2nc(N)sc2C2(O)C(=O)Nc3c(Br)cc(F)cc32)cc1OC (centres undefined) | 19.9% (inactive) | –
O=C(C(Cl)Cl)N1CCN(c2ccccn2)CC1 | 7.4% (inactive) | –
Cc1noc(/C=C/c2ccco2)c1S(=O)(=O)N1CCC(C(=O)Nc2ccc(Cl)cn2)CC1 | 3.65% (inactive) | –
COc1ccc(NC(=O)N2CCCC(C(=O)Nc3ccccc3OC)C2)cc1 (centres undefined) | 18.1% (inactive) | –
CCOC(=O)c1oc2c(CN3CCN(CCO)CC3)c(O)c(CC)cc2c(=O)c1-c1nc2ccccc2s1 | -2.19% (inactive) | –
COc1ccc(NC(=O)NC(C)c2c(-n3cccc3)sc(C)c2C)cc1OC (centres undefined) | 1.24% (inactive) | –
Cc1ccc(OCC(=O)NCCCNC(=O)c2ccco2)cc1C | 9.61% (inactive) | –
Cc1nc(CN2CCN(C(=O)CCc3nnc(Cc4c[nH]c5ccccc45)o3)CC2)cs1 | 5.06% (inactive) | –
Cc1cc(C)nc(N/N=C/c2c(C)oc3ccccc23)n1 | 13.5% (inactive) | –
COc1ccc(CN(C)Cc2nc3cc(OC)c(OC)cc3c(=O)[nH]2)c(OC)c1 | 5.3% (inactive) | –
Cc1ccc(NC(=O)c2ccc(Cl)nc2)cc1S(=O)(=O)N1CCOCC1 | 1.92% (inactive) | –
CCOc1ccc(C(C)=O)cc1CSc1nnc(-c2ccncc2)n1CCOC | -4.62% (inactive) | –
CC1CN(c2nc(-c3ccccc3)nnc2-c2ccccc2)CC(C)O1 (centres undefined) | – | 12.6 µM (active)
Cc1cccc(NC(=O)c2ccc([N+](=O)[O-])o2)c1 | -89% (inactive) | –
N/C(=N/O)c1cccn1Cc1ccccc1[N+](=O)[O-] | 4.53% (inactive) | –
O=S(=O)(Nc1ncnc2sccc12)c1cccc(F)c1 | 19.2% (inactive) | –
CC(C)CN1CCNC(=O)C1CC(=O)N(C)CC1CCOCC1 (centres undefined) | -15.8% (inactive) | –
OC[C@@H]1CN(Cc2ccc3c(c2)OCO3)C[C@H](n2cnc3c(NCc4ccco4)ncnc32)O1 | 8.28% (inactive) | –
CC(=O)NC(Cc1ccc(F)c(F)c1)C(=O)NC1CCN(c2nnnn2-c2ccccc2)CC1 (centres undefined) | -0.882% (inactive) | –
CCN(CC(=O)Nc1ccccc1C(=O)NC1CC1)Cc1cccs1 | 14.9% (inactive) | –
CCCCNC(=O)N(O)C1N(/N=C/c2ccccc2O)C(=S)SC1(C)C (centres undefined) | 13.7% (inactive) | –

SMILES | growth rescue (activation) | Potency
O=C(NNS(=O)(=O)c1ccc(F)cc1)C1CCCCC1 | 15.8% (inactive) | –
COc1ccc(CNc2ncnc3ccccc23)cc1 | -6.94% (inactive) | –
O=C(NCCCN1CCOCC1)c1cc(-c2cccc(O)c2)on1 | -3.23% (inactive) | –
N#Cc1nc(Cc2cccc3ccccc23)oc1NCc1ccc2c(c1)OCO2 | – | 12.6 µM (active)
CCOc1ccc(S(=O)(=O)N2CCC(C(=O)NCc3ccccn3)CC2)cc1Cl | -4.66% (inactive) | –
CN(C)S(=O)(=O)Oc1ccccc1C(=O)Nc1ccccc1Cl | 5.76% (inactive) | –
OC(c1ccc(F)cc1)c1ncc(-c2cccc(C(F)(F)F)c2)[nH]1 (centres undefined) | 14.7% (inactive) | –
Cc1ccc(C(=O)NNC(=O)CSc2nnc3ccccn23)cc1 | 5.26% (inactive) | –
COCCNC(=O)CSc1nc2sccc2c(=O)n1-c1ccccc1 | 1.63% (inactive) | –
CCc1ccc(N2CC(C(=O)Nc3ccc(S(=O)(=O)Nc4nccs4)cc3)CC2=O)cc1 (centres undefined) | 3.52% (inactive) | –
Cc1cccc(NC(=O)c2nc(S(=O)(=O)Cc3ccccc3)ncc2Cl)c1 | – | 12.6 µM (active)
O=C(O)c1ccc(/C=N/NC(=O)c2ccc(Br)cc2)cc1 | 8.15% (inactive) | –
COC(=O)c1c(NC(=O)CN2C(=O)NC(CCc3ccccc3)C2=O)sc2c1CCCCC2 (centres undefined) | -21.8% (inactive) | –
CC(=O)NC(CC(=O)Nc1ccc(S(=O)(=O)N2CCOCC2)cc1)c1ccccc1 (centres undefined) | 21.1% (inactive) | –
CCNC(=O)C1(C)CCCN(Cc2noc(-c3ccccc3OC)n2)C1 (centres undefined) | 8.22% (inactive) | –
CCOC(=O)/C(=N\Nc1ccccc1Cl)N(C)C1CCS(=O)(=O)C1 (centres undefined) | 17.3% (inactive) | –
CC(C)c1nc2sc3c(c2c(=O)n1N)CC(C)(C)OC3 | 20.6% (inactive) | –
O=C(c1cccc(S(=O)(=O)N2CCCC2)c1)N(Cc1ccco1)C1CCS(=O)(=O)C1 (centres undefined) | 2.24% (inactive) | –
COc1ccccc1N(CC(=O)Nc1ccc(C)cc1Cl)S(=O)(=O)c1cccs1 | 3.97% (inactive) | –
COc1ccc(N(C)S(=O)(=O)c2cccc3nsnc23)cc1 | 21.5% (inactive) | –
Cc1nc(C(F)(F)F)ccc1C(=O)N1CCC1(C)C(=O)NS(=O)(=O)c1ccccc1 (centres undefined) | 14% (inactive) | –
Cc1cccc(C(=O)N2CCN(S(=O)(=O)N3CCCCC3)CC2)c1 | 28.1% (inactive) | –
Cc1ccc(N2C(=O)CN=C2Nc2nc(C)cc(C)n2)cc1 | -13.7% (inactive) | –
O=C(COC(=O)c1ccc([N+](=O)[O-])o1)NC12CC3CC(CC(C3)C1)C2 | 9.8% (inactive) | –
O=C(NCc1cccnc1)c1cc(C2CCCN(C(=O)CCCc3ccccc3)C2)on1 (centres undefined) | 2.36% (inactive) | –
CC(=O)Nc1ccc(NC(=S)NC(=O)c2ccc([N+](=O)[O-])c(C)c2)cc1 | 12.6% (inactive) | –

SMILES | growth rescue (activation) | Potency
O=C(c1cnccn1)N1CCN(S(=O)(=O)c2cccc(Cl)c2)CC1 | 12.7% (inactive) | –
CC(CC(=O)N1CCN(S(=O)(=O)c2ccccc2)CC1)n1cncn1 (centres undefined) | -14.2% (inactive) | –
Cc1ccc(C)c(S(=O)(=O)N2CCN(c3ncnc4sccc34)CC2)c1 | – | 11.2 µM (active)
CC1CCN(c2ccc(C(=O)Nc3nnc(C4CC4)s3)cc2[N+](=O)[O-])CC1 | 1.71% (inactive) | –
O=C(COc1ccc(Br)cc1F)NCC1(N2CCCCC2)CCCCC1 | -1.19% (inactive) | –
COc1ccc(C(=O)NC2CCN(C(=O)Nc3ccc(F)cc3)CC2)cc1 | 4.62% (inactive) | –
COc1ccc(CCNC2=CC(=O)CC(C)(C)C2)cc1 | -5.94% (inactive) | –
COC(=O)CCNC(=O)c1ccc2[nH]c(C)c(C)c2c1 | -8.44% (inactive) | –
CCOC(=O)Cc1csc(SCc2cc(=O)oc3cc(O)ccc23)n1 | 2.23% (inactive) | –
Cc1cccc(NC(=S)N2CCC(O)CC2)c1C | 11.9% (inactive) | –
CCCC(=O)Nc1ccc2c(c1)nc(CCNC(=O)c1ccco1)n2C | -7.12% (inactive) | –
CCOc1ccccc1/C=N/Nc1nc2ccccc2o1 | 15.2% (inactive) | –
CCNc1nc(NCC)nc(N/N=C/c2ccc(O)c(OC)c2)n1 | 8.29% (inactive) | –
O=C(CN1CCC(O)(c2cccc(C(F)(F)F)c2)CC1)NCCc1ccccc1 | -14.5% (inactive) | –
COc1ccc(CNC(=O)C(c2ccc(O)cc2)N(Cc2ccco2)C(=O)c2snc(C(N)=O)c2N)cc1 (centres undefined) | -7.37% (inactive) | –
COc1cc(C(c2c(NC(=O)c3ccco3)sc(C)c2C)N2CCOCC2)cc(OC)c1OC (centres undefined) | 20.2% (inactive) | –
Cc1ccc(CN(CC(=O)NCC2CCCO2)S(=O)(=O)c2ccc(C)cc2)cc1 (centres undefined) | 21% (inactive) | –
C/C(=C/C(=O)N1CCN(C)CC1)C(=O)O | -4.69% (inactive) | –
CCCn1c(=N)n(CC(O)COc2ccccc2OC)c2ccccc21 (centres undefined) | 4.92% (inactive) | –
O=C1c2ccccc2S(=O)(=O)N1CC(O)Cn1c2ccccc2c2ccccc21 (centres undefined) | – | 12.6 µM (active)
COc1cc(C(=O)OCc2cc(=O)n3ccsc3n2)ccc1OC(C)C | 16.8% (inactive) | –
CN(CCc1ccccn1)C(=O)CCC1CCCN(Cc2ccccc2OC(F)F)C1 (centres undefined) | 1.51% (inactive) | –
CC1(C(=O)Nc2cccc3cccnc23)CCN1C(=O)CCC1CCCC1 (centres undefined) | 23.9% (inactive) | –
O=C(N/N=C/c1ccc([N+](=O)[O-])cc1)C(=O)N1CCCC1 | 10.7% (inactive) | –
O=C(NCCc1ccccc1)c1ccc2c(c1)N(Cc1ccccc1)C(=O)c1ccccc1S2(=O)=O | 14% (inactive) | –
COc1ccc(-c2nn(C)c(=O)c3ccccc23)cc1CNC(=O)C1CCCCC1 | 10.4% (inactive) | –

SMILES | growth rescue (activation) | Potency
Cc1ccc([N+](=O)[O-])cc1S(=O)(=O)N1CCCN(C)CC1 | 10.7% (inactive) | –
O=C(NC1CCCC1)C(c1c(F)cccc1Cl)N(C(=O)c1csnn1)C1CC1 (centres undefined) | 13.1% (inactive) | –
CCN(CC(=O)NCc1ccco1)S(=O)(=O)c1ccc(F)cc1 | -6% (inactive) | –
Cc1ccc(C)c(S(=O)(=O)N2CCN(CC(=O)Nc3ccc([N+](=O)[O-])cc3)CC2)c1 | 21.5% (inactive) | –
C=CCN1C(=O)C(O)(CC(=O)c2ccccn2)c2ccccc21 (centres undefined) | 2.18% (inactive) | –
COc1ccc(OCC(=O)Nc2cc(C)c(Cl)cc2OC)c([N+](=O)[O-])c1 | 12.2% (inactive) | –
Cc1nc2c(OCc3ccc(Cl)cc3Cl)cccn2c1N(C)CC1CC1 | -1.5% (inactive) | –
COCCNC(=O)C1(C)CCCN(Cc2cccc(F)c2)C1 (centres undefined) | -16.4% (inactive) | –
Cc1cc(C)cc(N(CC(=O)NC2CCCC2)C(=O)CCC(=O)Nc2nccs2)c1 | 4.02% (inactive) | –
COc1ccc(-n2cnnc2SCC(=O)Nc2cccc(S(N)(=O)=O)c2)cc1 | -0.153% (inactive) | –
Cc1cc(=O)[nH]c(SCC(=O)Nc2ccc(Br)cc2)n1 | 0.754% (inactive) | –
CC1(C(=O)NS(=O)(=O)Cc2cccc(Cl)c2)CCN1C(=O)Cc1ccc(Cl)cc1Cl (centres undefined) | 6.35% (inactive) | –
O=C(c1cccs1)N(Cc1cc2ccccc2[nH]c1=O)CC1CCCO1 (centres undefined) | -0.588% (inactive) | –
O=C(O)CC/C(=C\c1cc2c(cc1Br)OCO2)c1nc2ccccc2s1 | 14.9% (inactive) | –
CCOc1ccc(NC(=O)CCC(=O)NNC(=O)NC2CCCCC2)cc1 | -6.88% (inactive) | –
O=C(O)c1ccccc1CSc1nc2ccccc2s1 | – | 11.2 µM (active)
NS(=O)(=O)c1ccc(N2C(=O)C3C4CC(C(Br)C4Br)C3C2=O)cc1 (centres undefined) | 5.23% (inactive) | –
CCOC(=O)C1CCN(C(=O)COc2cccc3ccccc23)CC1 | 14.4% (inactive) | –
CC(NC(=O)COC(=O)c1cc(=O)[nH]c2ccccc12)c1ccccc1 (centres undefined) | -3.18% (inactive) | –
CN(c1ccccc1)S(=O)(=O)c1cccc(NC(=O)Cc2c(F)cccc2Cl)c1 | 9.22% (inactive) | –
CC(C)N(C)C(=O)CCc1nnc(CCc2c[nH]c3ccccc23)o1 | -2.17% (inactive) | –
O=C(CN1C(=O)NC2(CCCC2)C1=O)NCC1CCCO1 (centres undefined) | -2.83% (inactive) | –
CCCSc1ncc(Cl)c(C(=O)Nc2c(C(=O)Nc3ccccc3)oc3ccccc23)n1 | 5.87% (inactive) | –
CC1CN(C(=S)SCC(=O)c2ccccc2)CC(C)O1 (centres undefined) | 20.5% (inactive) | –
O=C1c2ccccc2C(=O)c2c1cccc2N1CCN(C/C=C/c2ccccc2)CC1 | 24.5% (inactive) | –
NS(=O)(=O)c1ccc(CCNc2nc(C(F)(F)F)nc3ccccc23)cc1 | 10.7% (inactive) | –
